First the molecules themselves.
T1: HaloTag-ATRX ADD domain (163-292)
T1 chain: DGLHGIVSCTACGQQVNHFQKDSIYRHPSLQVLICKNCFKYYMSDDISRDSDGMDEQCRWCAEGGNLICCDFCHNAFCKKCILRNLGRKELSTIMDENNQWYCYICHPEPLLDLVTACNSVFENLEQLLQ

± gives the standard deviation.

In one assay the target is T1, HaloTag-ATRX ADD domain (163-292). Put plainly: peptide microarray binding signal (635 nm), min-max normalized on array (fraction of array maximum); higher = stronger binding. The settings on record: peptide region: Unmod H3 variant; binder concentration: 50 nM. A digest of the protocol:
(§1)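 For each library, binding signal was taken as the triplicate-spot mean intensity and then min-max scaled. Spots of histone 13-mer peptide–cellulose conjugates on nitrocellulose, printed in triplicate with a Cy3 tracer, were probed for 1 h at 4°C with either biotin-labelled HaloTag reader fusions (10 nM to 1 μM) and streptavidin-Alexa Fluor 647 or rabbit histone antibodies (1:10,000 to 1:2,000) and anti-rabbit Alexa 647. Readout at 635 nm came from an Axon GenePix 4000B.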
On to TGGKAPRKQLATK [Unmod H3 variant T G G K A P R K Q L A T K], for which the “peptide microarray binding signal” value worked out at 0.00389 ± 0.00042.
Still for that read-out and setting: under ALQEASEAYLVGL [Unmod H3 variant A L Q E A S E A Y L V G L] stands 0.001818 ± 8.5e-06; under PRKQLATKAARKS [Unmod H3 variant P R K Q L A T K A A R K S], 0.00345 ± 4.2e-05.
Same read-out and setting: under PFQRLVREIAQDF [Unmod H3 variant P F Q R L V R E I A Q D F] stands 0.0275 ± 0.0017.

Staying with this assay, now noted: peptide region: Unmod H3 variant; binder concentration: 500 nM.
In the case of TGGKAPRKQLATK [Unmod H3 variant T G G K A P R K Q L A T K], the “peptide microarray binding signal” value was determined as 0.00729 ± 0.00021.
The same measure, in the same setting: in the case of ALQEASEAYLVGL [Unmod H3 variant A L Q E A S E A Y L V G L] it was 0.00233 ± 5.1e-05.
Take PRKQLATKAARKS [Unmod H3 variant P R K Q L A T K A A R K S]: the “peptide microarray binding signal” value came out at 0.0108 ± 0.00017.
Same read-out and setting: under PFQRLVREIAQDF [Unmod H3 variant P F Q R L V R E I A Q D F] stands 0.0328 ± 0.0016.

Another assay concerns the target HaloTag-ING2 PHD (mouse Ing2 200-280). The description is as above. Conditions: peptide region: Unmod H3 variant; binder concentration: 10 nM. In short, it runs like this: as §1
As to TGGKAPRKQLATK [Unmod H3 variant T G G K A P R K Q L A T K], the “peptide microarray binding signal” value is 0.00788 ± 0.00069.
For ALQEASEAYLVGL [Unmod H3 variant A L Q E A S E A Y L V G L], the “peptide microarray binding signal” value is 0.00292 ± 5.6e-05.
The same measure, in the same setting: under PRKQLATKAARKS [Unmod H3 variant P R K Q L A T K A A R K S] stands 0.00722 ± 0.00031; under PFQRLVREIAQDF [Unmod H3 variant P F Q R L V R E I A Q D F], 0.01385 ± 8.4e-05.

The assay is the same for the next values; noted with them: peptide region: Unmod H3 variant; binder concentration: 100 nM.
With TGGKAPRKQLATK [Unmod H3 variant T G G K A P R K Q L A T K], the “peptide microarray binding signal” value turned out to be 0.00985 ± 0.00081.
The same measure, in the same setting: under ALQEASEAYLVGL [Unmod H3 variant A L Q E A S E A Y L V G L] stands 0.00206 ± 7.3e-05; under PRKQLATKAARKS [Unmod H3 variant P R K Q L A T K A A R K S], 0.0163 ± 0.00099.
In the case of PFQRLVREIAQDF [Unmod H3 variant P F Q R L V R E I A Q D F], the “peptide microarray binding signal” value stood at 0.0259 ± 0.0054.

The target in another assay is anti-H3K4me3 antibody ab8580. Described as above. The settings on record: peptide region: Unmod H3 variant; binder concentration: 1:2,000 dilution. In short, it runs like this: as §1
Consider TGGKAPRKQLATK [Unmod H3 variant T G G K A P R K Q L A T K], for which the “peptide microarray binding signal” value amounted to 0.00126 ± 8.1e-05.
On to ALQEASEAYLVGL [Unmod H3 variant A L Q E A S E A Y L V G L], for which the “peptide microarray binding signal” value came out at 0.0004719 ± 4.7e-06.
The same measure, in the same setting: under PRKQLATKAARKS [Unmod H3 variant P R K Q L A T K A A R K S] stands 0.00119 ± 3.4e-05.
For the molecule PFQRLVREIAQDF [Unmod H3 variant P F Q R L V R E I A Q D F], the “peptide microarray binding signal” value stood at 0.00315 ± 0.00022.

Still in this assay, the particulars now being: peptide region: Unmod H3 variant; binder concentration: 1:10,000 dilution.
TGGKAPRKQLATK [Unmod H3 variant T G G K A P R K Q L A T K]: the “peptide microarray binding signal” value was 0.001541 ± 1.5e-05.
Regarding ALQEASEAYLVGL [Unmod H3 variant A L Q E A S E A Y L V G L], the “peptide microarray binding signal” value was determined as 0.000799 ± 8.3e-06.
The same measure, in the same setting: in the case of PRKQLATKAARKS [Unmod H3 variant P R K Q L A T K A A R K S] it was 0.0012 ± 1.2e-05; in that of PFQRLVREIAQDF [Unmod H3 variant P F Q R L V R E I A Q D F], 0.00759 ± 0.00028.

The target in another assay is anti-H3K9me3 antibody ab8898. The description is as above. Conditions: peptide region: Unmod H3 variant; binder concentration: 1:2,000 dilution. In short, it runs like this:
as §1
In the case of TGGKAPRKQLATK [Unmod H3 variant T G G K A P R K Q L A T K], the “peptide microarray binding signal” value is 0.000876 ± 2.6e-05.
Still for that read-out and setting: under ALQEASEAYLVGL [Unmod H3 variant A L Q E A S E A Y L V G L] stands 0.000453 ± 1.5e-05.
Still for that read-out and setting: under PRKQLATKAARKS [Unmod H3 variant P R K Q L A T K A A R K S] stands 0.000785 ± 1.3e-05; under PFQRLVREIAQDF [Unmod H3 variant P F Q R L V R E I A Q D F], 0.00316 ± 0.00013.

The same assay, now with this note: peptide region: Unmod H3 variant; binder concentration: 1:10,000 dilution.
As to TGGKAPRKQLATK [Unmod H3 variant T G G K A P R K Q L A T K], the “peptide microarray binding signal” value was 0.000807.
The same measure, in the same setting: in the case of ALQEASEAYLVGL [Unmod H3 variant A L Q E A S E A Y L V G L] it was 0.000634; in that of PRKQLATKAARKS [Unmod H3 variant P R K Q L A T K A A R K S], 0.000923 ± 9.6e-06; in that of PFQRLVREIAQDF [Unmod H3 variant P F Q R L V R E I A Q D F], 0.00427 ± 5.7e-05.

The next assay concerns the target T1, HaloTag-ATRX ADD domain (163-292). The description is as above. The settings on record: peptide region: Unmod H2B variant; binder concentration: 50 nM. A digest of the protocol: as §1
EGTKAVTKYTSSK [Unmod H2B variant E G T K A V T K Y T S S K]: the “peptide microarray binding signal” value was 0.00473 ± 0.00015.

Still in this assay, the particulars now being: peptide region: Unmod H2B variant; binder concentration: 500 nM.
On to EGTKAVTKYTSSK [Unmod H2B variant E G T K A V T K Y T S S K], for which the “peptide microarray binding signal” value came to 0.00681 ± 0.00052.

For another assay, the target named is HaloTag-ING2 PHD (mouse Ing2 200-280). The assay is described as above. Conditions: peptide region: Unmod H2B variant; binder concentration: 10 nM. A digest of the protocol:
as §1
As to EGTKAVTKYTSSK [Unmod H2B variant E G T K A V T K Y T S S K], the “peptide microarray binding signal” value turned out to be 0.00561 ± 0.00046.

The assay is the same for the next values; noted with them: peptide region: Unmod H2B variant; binder concentration: 100 nM.
Turning to EGTKAVTKYTSSK [Unmod H2B variant E G T K A V T K Y T S S K], the “peptide microarray binding signal” value is 0.01276 ± 6.8e-05.

In another assay the target is anti-H3K4me3 antibody ab8580. Described as above. The settings on record: peptide region: Unmod H2B variant; binder concentration: 1:2,000 dilution. A digest of the protocol: as §1
For the molecule EGTKAVTKYTSSK [Unmod H2B variant E G T K A V T K Y T S S K], the “peptide microarray binding signal” value was 0.00121 ± 0.00013.

Still in this assay, the particulars now being: peptide region: Unmod H2B variant; binder concentration: 1:10,000 dilution.
As to EGTKAVTKYTSSK [Unmod H2B variant E G T K A V T K Y T S S K], the “peptide microarray binding signal” value was 0.001712 ± 1.6e-05.

The target of the next assay is anti-H3K9me3 antibody ab8898. The description is as above. Conditions: peptide region: Unmod H2B variant; binder concentration: 1:2,000 dilution. A digest of the protocol:
as §1
For the molecule EGTKAVTKYTSSK [Unmod H2B variant E G T K A V T K Y T S S K], the “peptide microarray binding signal” value is 0.000468 ± 9e-06.

Still in this assay, the particulars now being: peptide region: Unmod H2B variant; binder concentration: 1:10,000 dilution.
As to EGTKAVTKYTSSK [Unmod H2B variant E G T K A V T K Y T S S K], the “peptide microarray binding signal” value came to 0.000923 ± 9.6e-06.

The values above are taken from the supplement of paper PMC4022240.
